Measurements reported in PMC11006913.
Changes are numbered by the printed parent chain.

Tests used:
Assay in all cases: PBM; 200 nM protein, PBS
Conditions in all cases: dsDNA, one strand shown
HOXC9 [1] = biological target: HOXC9 (Homo sapiens, UniProt P31274 178-260, K195R)
SIX6 [2] = biological target: T1, SIX6 (Homo sapiens, UniProt O95475 114-200, L143V)
T1 sequence: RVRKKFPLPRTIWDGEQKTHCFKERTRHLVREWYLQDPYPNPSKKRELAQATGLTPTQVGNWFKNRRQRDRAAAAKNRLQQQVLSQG

SIX6 [3] = biological target: T2, SIX6 (Homo sapiens, UniProt O95475 114-200, H141N)
T2 sequence: T1 sequence with H28N, V30L

PAX4 [4] = biological target: T3, PAX4 (Homo sapiens, UniProt O43316 9-242)
T3 sequence: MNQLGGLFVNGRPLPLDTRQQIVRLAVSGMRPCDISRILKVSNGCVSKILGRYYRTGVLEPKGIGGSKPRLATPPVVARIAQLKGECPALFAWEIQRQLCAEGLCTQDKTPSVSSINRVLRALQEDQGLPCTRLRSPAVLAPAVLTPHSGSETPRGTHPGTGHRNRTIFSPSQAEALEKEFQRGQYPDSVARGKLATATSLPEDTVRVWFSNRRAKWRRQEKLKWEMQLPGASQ

SIX6 [5] = biological target: T4, SIX6 (Homo sapiens, UniProt O95475 114-200, L143M)
T4 sequence: T1 sequence with V30M

SIX6 [6] = biological target: T5, SIX6 (Homo sapiens, UniProt O95475 114-200, L143I)
T5 sequence: T1 sequence with V30I

HOXC9 [7] = biological target: HOXC9 (Homo sapiens, UniProt P31274 178-260)
HOXC9 (Homo sapiens, UniProt P31274 178-260), sequence (P31274 178-260): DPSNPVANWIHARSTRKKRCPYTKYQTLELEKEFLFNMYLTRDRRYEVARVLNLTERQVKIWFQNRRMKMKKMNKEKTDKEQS

SIX6 [8] = biological target: T6, SIX6 (Homo sapiens, UniProt O95475 114-200, T165A)
T6 sequence: T1 sequence with V30L, T52A

PAX4 [9] = biological target: T7, PAX4 (Homo sapiens, UniProt O43316 9-242, R200Q)
T7 sequence: T3 sequence with R192Q

HOXC9 [10] = biological target: HOXC9 (Homo sapiens, UniProt P31274 178-260, R193K)
HOXC9 (Homo sapiens, UniProt P31274 178-260, R193K), sequence (P31274 178-260 R193K): as the sequence (P31274 178-260) above, with R16K counted along it

SIX6 [11] = biological target: T8, SIX6 (Homo sapiens, UniProt O95475 114-200)
T8 sequence: T1 sequence with V30L

HOXC9 [12] = biological target: HOXC9 (Homo sapiens, UniProt P31274 178-260, R222W)
HOXC9 (Homo sapiens, UniProt P31274 178-260, R222W), sequence (P31274 178-260 R222W): as the sequence (P31274 178-260) above, with R45W counted along it

HOXA4 [13] = biological target: HOXA4 (Homo sapiens, UniProt Q00056 201-287, W262R)
HOXA4 (Homo sapiens, UniProt Q00056 201-287, W262R), sequence (Q00056 201-287 W262R): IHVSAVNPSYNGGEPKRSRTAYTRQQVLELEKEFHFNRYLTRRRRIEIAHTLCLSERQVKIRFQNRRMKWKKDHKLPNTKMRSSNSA

VENTX = biological target: T9, VENTX (Homo sapiens, UniProt O95231 78-163)
T9 sequence: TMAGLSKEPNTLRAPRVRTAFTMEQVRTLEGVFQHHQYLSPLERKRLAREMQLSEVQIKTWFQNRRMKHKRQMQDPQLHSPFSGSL

HOXA4 [14] = biological target: HOXA4 (Homo sapiens, UniProt Q00056 201-287, R217L)
HOXA4 (Homo sapiens, UniProt Q00056 201-287, R217L), sequence (Q00056 201-287 R217L): as the sequence (Q00056 201-287 W262R) above, with R17L, R62W counted along it

HOXA4 [15] = biological target: HOXA4 (Homo sapiens, UniProt Q00056 201-287)
HOXA4 (Homo sapiens, UniProt Q00056 201-287), sequence (Q00056 201-287): as the sequence (Q00056 201-287 W262R) above, with R62W counted along it

HOXB6 = HOXB6 (Homo sapiens, UniProt P17509 132-218)
HOXB6, sequence (P17509 132-218): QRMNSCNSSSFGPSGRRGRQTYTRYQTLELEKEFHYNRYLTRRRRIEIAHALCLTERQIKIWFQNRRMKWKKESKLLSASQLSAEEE

HOXC9 (Homo sapiens, UniProt P31274 178-260, K195R), sequence (P31274 178-260 K195R): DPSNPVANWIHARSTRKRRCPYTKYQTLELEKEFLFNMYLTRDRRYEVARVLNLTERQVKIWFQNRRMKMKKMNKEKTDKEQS

For GCCAGACC, the binding signal (HOXC9 [1]) was 9.5 upbm affinity estimate (log intensity, higher = more binding, comparable within an allelic series), the binding signal (SIX6 [2]) was 8.79 upbm affinity estimate (log intensity, higher = more binding, comparable within an allelic series) and the binding signal (SIX6 [3]) was 9.01 upbm affinity estimate (log intensity, higher = more binding, comparable within an allelic series). The binding signal (PAX4 [4]) was 9.05 upbm affinity estimate (log intensity, higher = more binding, comparable within an allelic series), the binding signal (SIX6 [5]) was 8.95 upbm affinity estimate (log intensity, higher = more binding, comparable within an allelic series) and the binding signal (SIX6 [6]) was 8.96 upbm affinity estimate (log intensity, higher = more binding, comparable within an allelic series). The binding signal (HOXC9 [7]) was 9.48 upbm affinity estimate (log intensity, higher = more binding, comparable within an allelic series), the binding signal (SIX6 [8]) was 9.03 upbm affinity estimate (log intensity, higher = more binding, comparable within an allelic series) and the binding signal (PAX4 [9]) was 9.35 upbm affinity estimate (log intensity, higher = more binding, comparable within an allelic series). For the same sequence, the binding signal (HOXC9 [10]) was 9.46 upbm affinity estimate (log intensity, higher = more binding, comparable within an allelic series), the binding signal (SIX6 [11]) was 9.02 upbm affinity estimate (log intensity, higher = more binding, comparable within an allelic series) and the binding signal (HOXC9 [12]) was 9.66 upbm affinity estimate (log intensity, higher = more binding, comparable within an allelic series).

For CCTAGCTC, the binding signal (HOXA4 [13]) was 9.86 upbm affinity estimate (log intensity, higher = more binding, comparable within an allelic series), the binding signal (VENTX) was 8.47 upbm affinity estimate (log intensity, higher = more binding, comparable within an allelic series) and the binding signal (HOXA4 [14]) was 9.83 upbm affinity estimate (log intensity, higher = more binding, comparable within an allelic series). The binding signal (HOXA4 [15]) was 9.82 upbm affinity estimate (log intensity, higher = more binding, comparable within an allelic series).

With GCCAGCCC the binding signal (HOXC9 [1]) was 9.67 upbm affinity estimate (log intensity, higher = more binding, comparable within an allelic series), the binding signal (SIX6 [2]) was 8.86 upbm affinity estimate (log intensity, higher = more binding, comparable within an allelic series) and the binding signal (SIX6 [3]) was 9.06 upbm affinity estimate (log intensity, higher = more binding, comparable within an allelic series). The binding signal (SIX6 [5]) was 9.06 upbm affinity estimate (log intensity, higher = more binding, comparable within an allelic series), the binding signal (SIX6 [6]) was 8.94 upbm affinity estimate (log intensity, higher = more binding, comparable within an allelic series) and the binding signal (HOXC9 [7]) was 9.67 upbm affinity estimate (log intensity, higher = more binding, comparable within an allelic series). The binding signal (SIX6 [8]) was 9.01 upbm affinity estimate (log intensity, higher = more binding, comparable within an allelic series), the binding signal (HOXC9 [10]) was 9.67 upbm affinity estimate (log intensity, higher = more binding, comparable within an allelic series) and the binding signal (SIX6 [11]) was 8.98 upbm affinity estimate (log intensity, higher = more binding, comparable within an allelic series). For the same sequence, the binding signal (HOXC9 [12]) was 9.62 upbm affinity estimate (log intensity, higher = more binding, comparable within an allelic series).

With TCCCCCCA the binding signal (HOXA4 [13]) was 9.6 upbm affinity estimate (log intensity, higher = more binding, comparable within an allelic series), the binding signal (HOXA4 [14]) was 9.7 upbm affinity estimate (log intensity, higher = more binding, comparable within an allelic series) and the binding signal (HOXA4 [15]) was 9.81 upbm affinity estimate (log intensity, higher = more binding, comparable within an allelic series).

ATAATTGC was tested, and the binding signal (HOXC9 [1]) was 12.6 upbm affinity estimate (log intensity, higher = more binding, comparable within an allelic series) and the binding signal (HOXB6) was 12 upbm affinity estimate (log intensity, higher = more binding, comparable within an allelic series).

In the case of GCCCCCCA, the binding signal (HOXA4 [13]) is reported as 9.56 upbm affinity estimate (log intensity, higher = more binding, comparable within an allelic series), the binding signal (HOXA4 [14]) is reported as 9.68 upbm affinity estimate (log intensity, higher = more binding, comparable within an allelic series) and the binding signal (HOXA4 [15]) is reported as 9.71 upbm affinity estimate (log intensity, higher = more binding, comparable within an allelic series). For the same sequence, the binding signal (HOXB6) was 8.91 upbm affinity estimate (log intensity, higher = more binding, comparable within an allelic series).
